Test results as given in PubChem BioAssay (NCATS).
Results filed as inconclusive are left out. Active and inactive are the calls of the source. Unless noted, the call rests on the fitted dose curve; in most records, active means well fitted curve in the direction sought with a large enough effect; inconclusive means small, poorly fitted or top-dose-only effect, or another doubt; inactive means no such curve, though single readings can be large; an effect the other way counts as inactive or inconclusive.

How the values were obtained:
[1] = P-glycoprotein substrates identified in KB-8-5-11 adenocarcinoma cell line, qHTS therapeutic library screen (AID 1346987); further: nearly all actives have a fitted effect of over 65% in size; further: potency means the concentration at half of the fitted maximal effect
Method in brief: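 KB-8-5-11: colchicine-selected sub-line of KB-3-1 over-expressing P-gp; assay medium lacked colchicine. 72 h drug exposure at 37 degree C, CellTiter-Glo.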

[2] = NS1 protein of Zika virus - qHTS assay to identify small molecule inhibitors in human HEK 293 cells (AID 1347053);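 further: series mostly up to about 46 µM; plate controls were infected untreated cells for no effect and uninfected cells for full effect; nearly all actives have a fitted effect of over 55% in size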
Method in brief: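 HEK 293; 20 h pre-culture, 37 C/5% CO2; cpd 1 h pre-infection; ZIKV MR766, MOI = 0.5, 24 h, 37 C; TR-FRET NS1 readout (two anti-NS1 Abs); norm. to no-virus vs infected.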

[3] = qHTS of pediatric cancer cell lines to identify multiple opportunities for drug repurposing: Primary screen for TC32 cells (AID 1347089); further: on the % scale 0 is the no-effect control and ±100 the full control effect; nearly all actives have a fitted effect of over 60% in size
Method in brief: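 TC32 cells, 500-1,000/well in growth medium, compound-treated 48 h at 37 °C; viability from CellTiter-Glo luminescence. Primary screen: MIPE 11-point (0.78 nM–46 µM final), NPC 8-point (0.59 nM–46 µM final); confirmatory at 11-point dilutions.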

[4] = qHTS of pediatric cancer cell lines to identify multiple opportunities for drug repurposing: Primary screen for DAOY cells (AID 1347090);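 further: series mostly up to about 46 µM; plate controls were DMSO for no effect and bortezomib for full effect; nearly all actives have a fitted effect of over 55% in size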
Method in brief: (§1)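 Viability measured as metabolically active cells via CellTiter-Glo luminescence following 48 hours of compound exposure, 11-point dilutions in confirmatory testing. 500-1,000 cells/well plated 5 hours before dosing; controls were DMSO and 2.3 µM bortezomib.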

[5] = qHTS of pediatric cancer cell lines to identify multiple opportunities for drug repurposing: Primary screen for SJ-GBM2 cells (AID 1347091);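 further: plate controls were DMSO neutral control for no effect and bortezomib for full effect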
Method in brief: as §1

[6] = qHTS of pediatric cancer cell lines to identify multiple opportunities for drug repurposing: Primary screen for A673 cells (AID 1347092); further: nearly all actives have a fitted effect of over 45% in size; further: potency means the concentration at half of the fitted maximal effect; on activity change, negative = cytotoxic: on the % scale 0 is the no-effect control and ±100 the full control effect
Method in brief: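 A673 cells (500-1,000 cells/well) were treated 48 hours at 37 degrees C with compounds at 11-point (0.78 nM to 46 µM) or 8-point (0.59 nM to 46 µM) dilutions. Viability read by CellTiter-Glo luminescence; concentration-response curves fitted.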

[7] = qHTS of pediatric cancer cell lines to identify multiple opportunities for drug repurposing: Primary screen for SK-N-MC cells (AID 1347093);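 further: series mostly up to about 46 µM; plate controls were DMSO neutral control for no effect and bortezomib for full effect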
Method in brief: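 Metabolically active cells were quantified by ATP-dependent luminescence (CellTiter-Glo, 15 min at room temperature) following 48 h treatment. Cells had been plated at 500-1,000 per well and settled for 5 h beforehand.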

[8] = qHTS of pediatric cancer cell lines to identify multiple opportunities for drug repurposing: Primary screen for BT-37 cells (AID 1347094); further: potency means the concentration at half of the fitted maximal effect;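 on activity change, negative = cytotoxic: series mostly up to about 57 µM; plate controls were DMSO for no effect and bortezomib for full effect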
Method in brief: (§2)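 Viability was measured as metabolically active cells after 48 hours of treatment, read by CellTiter-Glo luminescence. Compounds were tested at multiple final concentrations, giving concentration-response curves.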

[9] = qHTS of pediatric cancer cell lines to identify multiple opportunities for drug repurposing: Primary screen for NB-EBc1 cells (AID 1347095); further: potency means the concentration at half of the fitted maximal effect;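 on activity change, negative = cytotoxic: plate controls were DMSO neutral control for no effect and bortezomib for full effect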
Method in brief: as §2

[10] = qHTS of pediatric cancer cell lines to identify multiple opportunities for drug repurposing: Primary screen for U-2 OS cells (AID 1347096);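 further: plate controls were DMSO wells for no effect and bortezomib positive control wells for full effect; nearly all actives have a fitted effect of over 50% in size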
Method in brief: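 Viability after 48 h compound treatment at 37C, 500-1,000 cells/well, read as ATP luminescence with CellTiter-Glo. Primary screens used 11-point (MIPE, 0.78 nM-46 µM) or 8-point (NPC, 0.59 nM-46 µM) final concentrations; follow-up screens used 11-point dilutions.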

[11] = molecular target: T1, Tyrosine-protein phosphatase non-receptor type substrate 1 (Homo sapiens) + Leukocyte surface antigen CD47 (Homo sapiens) (UniProt P78324+Q08722); assay: CD47-SIRPalpha protein protein interaction - LANCE assay qHTS validation (AID 1347057; active means well fitted curve in the direction sought with a large enough effect in the signal ratio, with a control signal flat, not every such curve was filed as active; the % refers to the signal ratio; further: series mostly up to about 38 µM; 0% is about no effect)
T1 sequence (P78324 whole entry, looked up): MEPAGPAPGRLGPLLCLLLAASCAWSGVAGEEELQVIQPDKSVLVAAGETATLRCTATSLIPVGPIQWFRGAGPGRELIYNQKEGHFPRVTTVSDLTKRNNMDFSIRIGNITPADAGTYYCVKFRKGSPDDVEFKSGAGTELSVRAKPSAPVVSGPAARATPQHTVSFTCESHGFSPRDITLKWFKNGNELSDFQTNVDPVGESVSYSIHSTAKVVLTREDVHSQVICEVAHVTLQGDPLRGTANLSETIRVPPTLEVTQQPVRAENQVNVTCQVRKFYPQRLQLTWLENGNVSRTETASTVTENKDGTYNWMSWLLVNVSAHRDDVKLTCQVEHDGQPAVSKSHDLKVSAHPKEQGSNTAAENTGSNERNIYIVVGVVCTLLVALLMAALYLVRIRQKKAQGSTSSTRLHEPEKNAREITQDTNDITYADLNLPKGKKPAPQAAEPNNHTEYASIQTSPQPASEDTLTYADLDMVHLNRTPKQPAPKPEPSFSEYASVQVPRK
T1 sequence (Q08722 whole entry, looked up): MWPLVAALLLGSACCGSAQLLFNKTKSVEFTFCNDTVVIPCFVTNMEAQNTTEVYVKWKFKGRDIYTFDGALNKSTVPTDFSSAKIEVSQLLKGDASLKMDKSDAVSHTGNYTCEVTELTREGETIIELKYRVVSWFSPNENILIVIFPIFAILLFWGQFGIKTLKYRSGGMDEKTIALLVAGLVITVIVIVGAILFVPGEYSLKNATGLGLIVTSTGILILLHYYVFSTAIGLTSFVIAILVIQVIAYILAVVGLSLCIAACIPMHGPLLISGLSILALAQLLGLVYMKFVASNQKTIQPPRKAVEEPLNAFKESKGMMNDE
Method in brief: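 First, His-tagged CD47 and Eu-labelled anti-His antibody met the compound for 30 min; next, site-specifically biotinylated SIRPalpha was added for 30 min; finally streptavidin-APC was added before reading the TR-FRET ratio.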

[12] = molecular target: T1, Tyrosine-protein phosphatase non-receptor type substrate 1 (Homo sapiens) + Leukocyte surface antigen CD47 (Homo sapiens); assay: CD47-SIRPalpha protein protein interaction - Alpha assay qHTS validation (AID 1347059);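 further: bead proximity luminescence from CD47 binding SIRPalpha after compound preincubation with SIRPalpha; on the % scale 0 is the no-effect control and ±100 the full control effect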
Method in brief: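 Biotinylated Avi-tagged SIRPalpha (25 nM) preincubated 30 min with compound, then His-tagged CD47 (12.5 nM) added 30 min; AlphaScreen with Ni-NTA acceptor and streptavidin donor beads. PBS pH 7.4, 0.05% IGEPAL, room temperature; 7-point titrations.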

[13] = molecular target: Atrial natriuretic peptide receptor 1 (Homo sapiens) (UniProt P16066); assay: Natriuretic polypeptide receptor (hNpr1) antagonism - Pilot screen (AID 1347049; calls by dose curve;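 further: agonist-evoked cGMP luminescence read 20 min after hNppA addition; series mostly up to about 58 µM; on the % scale 0 is the no-effect control and ±100 the full control effect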)
Atrial natriuretic peptide receptor 1 (Homo sapiens), sequence (P16066 whole entry, looked up): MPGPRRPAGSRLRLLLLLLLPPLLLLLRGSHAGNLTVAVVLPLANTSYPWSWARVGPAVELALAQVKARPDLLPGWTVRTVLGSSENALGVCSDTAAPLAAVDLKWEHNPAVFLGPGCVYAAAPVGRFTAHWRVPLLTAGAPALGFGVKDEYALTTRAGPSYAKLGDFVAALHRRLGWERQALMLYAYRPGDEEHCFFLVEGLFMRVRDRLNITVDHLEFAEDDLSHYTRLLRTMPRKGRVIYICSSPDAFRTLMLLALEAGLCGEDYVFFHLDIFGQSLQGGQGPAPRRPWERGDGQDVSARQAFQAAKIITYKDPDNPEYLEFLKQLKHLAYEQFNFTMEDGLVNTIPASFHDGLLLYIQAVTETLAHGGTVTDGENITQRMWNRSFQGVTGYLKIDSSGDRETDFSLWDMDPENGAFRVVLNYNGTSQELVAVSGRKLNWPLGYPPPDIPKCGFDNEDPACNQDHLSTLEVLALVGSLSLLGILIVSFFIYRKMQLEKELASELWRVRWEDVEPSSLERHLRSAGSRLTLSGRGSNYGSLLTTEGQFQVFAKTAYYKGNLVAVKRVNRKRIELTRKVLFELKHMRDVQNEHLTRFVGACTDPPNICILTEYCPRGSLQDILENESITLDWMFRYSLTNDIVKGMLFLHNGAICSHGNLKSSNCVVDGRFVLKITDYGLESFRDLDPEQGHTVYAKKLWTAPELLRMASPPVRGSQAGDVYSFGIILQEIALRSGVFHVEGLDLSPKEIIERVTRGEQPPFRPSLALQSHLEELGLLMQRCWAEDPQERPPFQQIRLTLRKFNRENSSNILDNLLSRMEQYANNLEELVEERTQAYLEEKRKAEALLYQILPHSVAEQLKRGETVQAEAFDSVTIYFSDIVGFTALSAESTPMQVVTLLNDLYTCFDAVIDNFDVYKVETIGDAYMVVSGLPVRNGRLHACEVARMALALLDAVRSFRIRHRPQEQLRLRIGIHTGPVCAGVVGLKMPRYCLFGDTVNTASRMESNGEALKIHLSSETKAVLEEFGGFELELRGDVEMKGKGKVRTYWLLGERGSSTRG
Method in brief: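 HEK293 cells expressing hNpr1 and GloSensor cGMP luciferase, 1500/well, loaded with 2% GloSensor reagent 2 h, compound 30 min at room temperature; luminescence read before and 20 min after 0.1 nM hNppA stimulation.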

[14] = molecular target: Parathyroid hormone/parathyroid hormone-related peptide receptor (Homo sapiens) (UniProt Q03431); assay: qHTS for PTHR1 Agonists: Optimization Screen against the NCGC LOPAC library (AID 1347079);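 further: GloSensor cAMP luminescence in HEK-293 GP2 cells expressing human PTHR1 with IBMX; 0% is about no effect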
Parathyroid hormone/parathyroid hormone-related peptide receptor (Homo sapiens), sequence (Q03431 whole entry, looked up): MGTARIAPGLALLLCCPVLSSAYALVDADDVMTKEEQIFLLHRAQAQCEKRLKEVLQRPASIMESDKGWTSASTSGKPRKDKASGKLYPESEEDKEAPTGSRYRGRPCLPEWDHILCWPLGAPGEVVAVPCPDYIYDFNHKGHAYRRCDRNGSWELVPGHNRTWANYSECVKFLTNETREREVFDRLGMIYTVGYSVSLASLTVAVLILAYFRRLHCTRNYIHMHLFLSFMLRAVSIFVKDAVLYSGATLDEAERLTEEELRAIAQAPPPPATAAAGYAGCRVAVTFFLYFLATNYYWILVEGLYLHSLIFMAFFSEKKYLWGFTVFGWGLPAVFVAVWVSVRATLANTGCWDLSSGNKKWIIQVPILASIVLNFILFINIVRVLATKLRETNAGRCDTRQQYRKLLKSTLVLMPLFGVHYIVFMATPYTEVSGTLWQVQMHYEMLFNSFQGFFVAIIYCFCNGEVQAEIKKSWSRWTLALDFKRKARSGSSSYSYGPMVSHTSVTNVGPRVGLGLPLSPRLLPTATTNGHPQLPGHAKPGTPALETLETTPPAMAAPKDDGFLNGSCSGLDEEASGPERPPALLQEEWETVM
Method in brief: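 Compounds were tested across a qHTS titration. PTHR1-expressing GP2 cells report cAMP rises via GloSensor luminescence after 1 hr compound exposure at 37C with IBMX present.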

Cc1cccc(Nc2cc(Cl)nc(SCC(=O)O)n2)c1C
inactive: Potency [1] | Potency [2] | Potency [3] | Potency [4] | Potency [5] | Potency [6] | Potency [7] | Potency [8] | Potency [9] | Potency [10]

O=C(Oc1ccccc1C(=O)O)c1ccccc1O
inactive: Potency [1] | Potency [2] | Potency [3] | Potency [4] | Potency [5] | Potency [6] | Potency [7] | Potency [8] | Potency [9] | Potency [10]

Nc1nc2c(ncn2CCC(CO)CO)c(=O)[nH]1
inactive: Potency [1] | Potency [2] | Potency [3] | Potency [4] | Potency [5] | Potency [6] | Potency [7] | Potency [8] | Potency [9] | Potency [10]

CCCCc1ncc(/C=C(\Cc2cccs2)C(=O)O)n1Cc1ccc(C(=O)O)cc1
inactive: Potency [1] | Potency [2] | outcome [11] | outcome [12] | Potency [3] | Potency [4] | Potency [5] | Potency [6] | Potency [8] | Potency [9] | Potency [10]

CC(C)(C)NCC(O)COc1ccc(NC(=O)NC2CCCCC2)cc1 (stereo not drawn)
inactive: Potency [1] | Potency [2] | Potency [3] | Potency [4] | Potency [5] | Potency [6] | Potency [7] | Potency [8] | Potency [9] | Potency [10]

C[C@H](NC(CCc1ccccc1)C(=O)O)C(=O)N1CCC[C@H]1C(=O)O (stereo partly drawn)
inactive: Potency [1] | Potency [2] | outcome [11] | outcome [12] | Potency [3] | Potency [4] | Potency [5] | Potency [7] | Potency [8] | Potency [9] | Potency [10]

CSc1ccc2c(c1)N(CCC1CCCCN1C)c1ccccc1S2 (stereo not drawn)
active: Potency [1] 18.4 µM | Potency [6] 21.1 µM | Potency [8] 24.6 µM
inactive: Potency [2] | outcome [11] | Potency [9]

O=C1c2c(O)cccc2Cc2cccc(O)c21
inactive: Potency [1] | Potency [2] | Potency [3] | Potency [4] | Potency [5] | Potency [6] | Potency [7] | Potency [8] | Potency [9] | Potency [10]

C/C(=C(\CCOP(=O)(O)O)SC(=O)c1ccccc1)N(C=O)Cc1cnc(C)nc1N
inactive: Potency [1] | activity change, negative = inhibition [2] 3.35% [at 4.81 µM] | activity change, negative = cytotoxic [3] 9.22% [at 4.81 µM] | activity change, negative = cytotoxic [4] 7.92% [at 4.84 µM] | activity change, negative = cytotoxic [5] 25.6% [at 4.84 µM] | activity change, negative = cytotoxic [6] -0.171% [at 4.84 µM] | activity change, negative = cytotoxic [7] -16.7% [at 4.84 µM] | activity change, negative = cytotoxic [8] 17.3% [at 6.03 µM] | activity change, negative = cytotoxic [9] 16.5% [at 4.84 µM] | activity change, negative = cytotoxic [10] 14.8% [at 4.84 µM]

COc1ccccc1O
inactive: Potency [1] | Potency [2] | Potency [3] | Potency [4] | Potency [5] | Potency [6] | Potency [7] | Potency [8] | Potency [9] | Potency [10]

C=Cc1c(C)c2cc3[nH]c(cc4nc(cc5nc(cc1[nH]2)C(C)=C5CCC(=O)O)C(CCC(=O)O)=C4C)c(C)c3C=C
inactive: Potency [1] | outcome [13] | Potency [2] | outcome [11] | outcome [12] | Potency [14] | Potency [3] | Potency [4] | Potency [5] | Potency [7] | Potency [8] | Potency [9] | Potency [10]

CCn1cc(C(=O)O)c(=O)c2cnc(N3CCNCC3)nc21
inactive: Potency [1] | Potency [2] | Potency [3] | Potency [4] | Potency [5] | Potency [6] | Potency [7] | Potency [8] | Potency [9] | Potency [10]

CN(C)CC[C@@H](c1ccc(Cl)cc1)c1ccccn1
inactive: Potency [1] | outcome [13] | Potency [2] | Potency [3] | Potency [4] | Potency [5] | Potency [6] | Potency [7] | Potency [8] | Potency [9] | Potency [10]

CSc1ccc2c(c1)C(N1CCN(C)CC1)Cc1ccccc1S2 (stereo not drawn)
inactive: Potency [1] | outcome [13] | outcome [11] | Potency [4] | Potency [9] | Potency [10]

Cc1cc(O)cc2c1O[C@](C)(CCC[C@H](C)CCC[C@H](C)CCCC(C)C)CC2
inactive: Potency [1] | Potency [2] | Potency [3] | Potency [4] | Potency [5] | Potency [6] | Potency [7] | Potency [8] | Potency [9] | Potency [10]

COc1cc2[nH]c(=O)[nH]c(=O)c2cc1OC
inactive: Potency [1] | Potency [2] | Potency [3] | Potency [4] | Potency [5] | Potency [6] | Potency [7] | Potency [8] | Potency [9] | Potency [10]

CC1(C)Oc2ccc(C#N)cc2[C@@H](N2CCCC2=O)[C@@H]1O
inactive: Potency [1] | Potency [2] | Potency [3] | Potency [4] | Potency [5] | Potency [6] | Potency [7] | Potency [8] | Potency [9] | Potency [10]

C[C@H]1O[C@@H](n2cc(F)c(=O)[nH]c2=O)[C@H](O)[C@@H]1O
active: Potency [9] 2.99 µM
inactive: Potency [1] | Potency [2] | outcome [11] | outcome [12] | Potency [3] | Potency [4] | Potency [5] | Potency [6] | Potency [8] | Potency [10]

NC1[C@H]2CN(c3nc4c(cc3F)c(=O)c(C(=O)O)cn4-c3ccc(F)cc3F)C[C@@H]12 (stereo partly drawn)
active: Potency [6] 13.3 µM
inactive: Potency [1] | Potency [2] | outcome [11] | outcome [12] | Potency [5] | Potency [7] | Potency [9] | Potency [10]

CC(C)(C(=O)O)c1ccc(C(O)CCCN2CCC(C(O)(c3ccccc3)c3ccccc3)CC2)cc1 (stereo not drawn)
inactive: Potency [1] | Potency [2] | Potency [14] | Potency [3] | Potency [4] | Potency [6] | Potency [7] | Potency [8] | Potency [9] | Potency [10]

CCC(=O)Nc1ccc(O)cc1
inactive: Potency [1] | Potency [2] | Potency [3] | Potency [4] | Potency [5] | Potency [6] | Potency [7] | Potency [8] | Potency [9] | Potency [10]

CC(C)(O)c1ccccc1CC[C@@H](SCC1(CC(=O)O)CC1)c1cccc(/C=C/c2ccc3ccc(Cl)cc3n2)c1
inactive: Potency [1] | Potency [2] | Potency [3] | Potency [4] | Potency [5] | Potency [6] | Potency [7] | Potency [8] | Potency [9] | Potency [10]
